Experimental findings from PubChem BioAssay AID2061320 (National Center for Advancing Translational Sciences (NCATS), 2025) are described below.

Each structure is given as a SMILES string. Results filed as inconclusive are left out. Unmarked numbers belong to inactive results. Active and inactive are the calls of the source. Calls follow the shape of the dose curve; as a rule, active = well fitted inhibition curve with a large enough effect; inconclusive = small, poorly fitted or top-dose-only effect; inactive = flat fitted curve, though single readings scatter.

A short description of this assay: Identification of antibody-drug conjugate (ADC) payloads which are substrates of ATP-binding cassette drug efflux transporters: ABCG2-H460-MX20 cell line. The note with it: H460-MX20 (ABCG2) viability, CellTiter-Glo, 48 h; series mostly up to 28.7 µM; activity change, negative = inhibition: at the top concentration. An excerpt:
Antibody-drug conjugates (ADCs) feature an antibody recognizing a specific protein joined to a potent toxic payload. Numerous antibody-drug conjugates have received FDA approval; however, clinical resistance arises. Resistance mechanisms include decreased expression or mutation of the antibody target, impaired payload release, or increased expression of ATP-binding cassette (ABC) efflux transporters associated with multidrug resistance. We therefore sought to characterize the interaction of ABC multidrug transporters with ADC payloads. We performed a high-throughput screen with 27 common ADC payloads using cells lines expressing ABC transporters P-glycoprotein (P-gp, encoded by ABCB1) or ABCG2 (encoded by ABCG2). Confirmatory assays were also performed using cells transfected to express P-gp, ABCG2, or MRP1 (encoded by ABCC1). Several commonly used ADC payloads were substrates of P-gp, including calicheamicin gamma1, monomethyl auristatin E, DM1, and DM4. All the pyrrolobenzodiazepines tested - SJG136, SGD-1882, SG2057, and SG3199 - were substrates of P-gp, ABCG2, and MRP1. […] These findings highlight the risk of transporter-mediated resistance with certain ADC payloads and underscore the importance of selecting payloads that evade ABC transporter recognition in future ADC development.
HEK-293 cells were transfected with empty vector (pcDNA) or vector containing the human ABCB1 (MDR-19), ABCG2 (R-5), or ABCC1 gene (MRP1) and were maintained in EMEM with 2 mg/mL G418 added to maintain transporter expression. The HeLa derivative KB-3-1 and the P-gp overexpressing KB-8-5-11 subline were maintained in DMEM; KB-8-5-11 additionally received 100 ng/mL colchicine. H460 parental cells were obtained from the Division of Cancer Treatment and Diagnosis Tumor Repository, National Cancer Institute at Frederick, MD and were cultured in RPMI. The ABCG2 expressing subline H460 MX20 was generated by selecting H460 cells in 20 nM mitoxantrone. Media in all cases was supplemented with 10% FBS and 1% penicillin-streptomycin. We explored 27 common ADC payloads, in two orthogonal, paired cell line sets-a drug selected and transfected set for each transporter--to identify substrates of the ABC transporters P-gp and ABCG2. Compounds were sourced from Levena Biopharma (San Diego, CA), Selleck Chem (Houston, TX), ChemieTek (Indianapolis, IN), or Microsource Discovery Systems (Gaylordsville, CT). Screening was performed as previously described. Briefly, cells were plated at a density of 500 cells/well in 1536 well plates with compounds added using a 1536-head pin tool (Kalypsys, San Diego CA). Cells were incubated with cytotoxic drugs and processed with CellTiter Glo reagent (Promega, Madison, WI) to determine viability after 48 hours. P-gp substrates were identified by comparing compound activity between paired sets of low-expressing (sensitive) and over-expressing (resistant) cell lines.
In general terms: Cellular ATP, detected with luciferase, serves as a proxy for viable cell number.
With `CC(C)(C)OC(=O)Nc1ccc2[nH]c(C(=O)N3C[C@@H](CCl)c4c3cc(O)c3ccccc43)cc2c1`, the Potency was 10.6 nM (active). As for `COc1cccc2c1C(=O)c1c(O)c3c(c(O)c1C2=O)C[C@@](O)(C(=O)CO)C[C@@H]3O[C@H]1C[C@H](N)[C@H](O)[C@H](C)O1`, the Potency is 1190 nM (active). Consider `CN(C)CCOc1ccc2[nH]c(C(=O)N3C[C@@H](CCl)c4c3cc(O)c3ccccc43)cc2c1`, for which the Potency was 0.8 nM (active).

As to `CC[C@H](C)[C@@H]([C@H](N)CC(=O)N1CCC[C@H]1[C@H](OC)[C@@H](C)C(=O)N[C@@H](Cc1ccccc1)c1nccs1)N(C)C(=O)[C@@H](NC(=O)[C@@H](NC)C(C)C)C(C)C`, the “activity change, negative = inhibition” value was -28.8%.

Take `CCN(C(C)=O)[C@H]1CO[C@@H](O[C@H]2[C@H](O[C@H]3C#C/C=C\C#C[C@]4(O)CC(=O)C(NC(=O)OC)=C3/C4=C\CSSSC)O[C@H](C)[C@@H](NO[C@H]3C[C@H](O)[C@H](SC(=O)c4c(C)c(I)c(O[C@@H]5O[C@@H](C)[C@H](O)[C@@H](OC)[C@H]5O)c(OC)c4OC)[C@@H](C)O3)[C@@H]2O)C[C@@H]1OC`: the Potency was 15 nM (active).

In the case of `CCN[C@H]1CO[C@@H](O[C@H]2[C@H](O[C@H]3C#C/C=C\C#C[C@]4(O)CC(=O)C(NC(=O)OC)=C3/C4=C\CSSSC)O[C@H](C)[C@@H](NO[C@H]3C[C@H](O)[C@H](SC(=O)c4c(C)c(I)c(O[C@@H]5O[C@@H](C)[C@H](O)[C@@H](OC)[C@H]5O)c(OC)c4OC)[C@@H](C)O3)[C@@H]2O)C[C@@H]1OC`, the Potency is 4.2 nM (active). On to `COC(=O)c1cc2c3c(cc(O)c2[nH]1)N(C(=O)c1cc2cc(OC)c(OC)c(OC)c2[nH]1)CC3CCl` (stereo not drawn), for which the Potency is 0.7 nM (active). With `COc1cccc2c1C(=O)c1c(O)c3c(c(O)c1C2=O)C[C@@](O)(C(=O)CO)C[C@@H]3O[C@H]1C[C@H]2[C@H](O[C@@H]3[C@@H](OC)OCCN32)[C@H](C)O1`, the Potency is 0.2 nM (active).
